Here are results for 17 compounds from PubChem BioAssay (NCATS).

Records with an inconclusive call do not appear. Calls of active or inactive are those of the source. Calls come from the whole dose curve; as a rule, active = well fitted curve in the direction sought with a large enough effect; inconclusive = small, poorly fitted or top-dose-only effect, or another doubt; inactive = no such curve, though single readings can be large; an effect the other way counts as inactive or inconclusive.

In assay [1] the test system is Zika virus NS2B-NS3 protease. Nature of the assay: Primary screen GU AMC qHTS for Zika virus inhibitors (AID 1347154). Note: nearly all actives have a fitted effect of over 70% in size. Put shortly:
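Unlinked Zika NS2B hydrophilic domain–NS3 protease complex at 25 nM in 10 mM Tris-HCl pH 8.0, 0.01% Tween 20, with an AMC peptide substrate. Fluorescence change (340/450 nm) over 15 min at room temperature, normalized to controls, fitted to 4-parameter Hill.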
For orientation: qHTS replaces the single test concentration by a dilution series.

The test system of assay [2] is Zika virus NS2B-NS3 protease (unlinked complex). Nature of the assay: Primary screen GU Rhodamine qHTS for Zika virus inhibitors: Unlinked NS2B-NS3 protease assay (AID 1347159). Note: nearly all actives have a fitted effect of over 60% in size. Note: potency is the fitted concentration of half-maximal effect. Put shortly: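 Percent inhibition derives from the 15-min fluorescence change (ex 480, em 540 nm), normalized to no-enzyme and no-inhibitor wells. Reactions contained 25 nM NS2B-NS3 complex and 1.5 microM substrate in 10 mM Tris-HCl pH 8.0.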

Assay [3] concerns Zika virus NS2B-NS3 protease (linked construct). Nature of the assay: Primary screen NINDS Rhodamine qHTS for Zika virus inhibitors (AID 1347160). Note: nearly all actives have a fitted effect of over 55% in size. Put shortly:
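In 10 mM Tris-HCl pH 8.0 containing 0.01% Tween 20, linked NS2B-NS3 protease (25 nM final) is exposed to test compounds for 15 min. Cleavage of 1.5 microM Rhodamine110 substrate is tracked by fluorescence over 15 min.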

A short description of assay [4]: qHTS to identify inhibitors of the type 1 interferon - major histocompatibility complex class I in skeletal muscle: primary screen against the NCATS Mechanism Interrogation Plate v5.0 (MIPE) Libary (AID 1347411). Note: nearly all actives have a fitted effect of over 65% in size. Note: potency is the fitted concentration of half-maximal effect. A digest of the protocol:
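Luminescence from HiBiT-tagged endogenous HLA-B*08:01 served as the MHC class I read-out. CRISPR-engineered C25cl48 human myoblasts received 4.0 ng/ml IFN-beta plus compound for 24 hrs, with an 11-point, 1:3 series topping at 46 uM final.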

A short description of assay [5]: qHTS to identify inhibitors of the type 1 interferon - major histocompatibility complex class I in skeletal muscle: primary screen against the NCATS LOPAC collection (AID 1347405).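 Note: lytic HiBiT luminescence reporting HLA-B protein level.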 Note: potency is the fitted concentration of half-maximal effect. A digest of the protocol:
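Luminescence from HiBiT fused to endogenous HLA-B in CRISPR-engineered human myoblasts served as the read-out. Cells received 4.0 ng/ml IFN-beta plus compound (seven concentrations, 1:4.3 steps, highest 46 uM final) for 24 hrs before lytic detection.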

Assay [6] in a line: qHTS for inhibitors of adenylyl cyclases using a fission yeast platform: a pilot screen against the NCATS LOPAC library (AID 1347410). A digest of the protocol: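 S. pombe CHP2027 (AC9-GNAS-PDE4D2) carrying PKA-repressed fbp1-GFP, incubated 18 h at 30C in EMM with LOPAC compounds at up to 57 uM. GFP gain-of-signal read by laser scanning cytometry; DMSO negative control.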
A short description of assay [7]: qHTS to identify inhibitors of the type 1 interferon - major histocompatibility complex class I in skeletal muscle: primary screen against the NCATS Pharmaceutical Collection (AID 1347407).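 Note: luminescence of HiBiT knocked into endogenous HLA-B as interferon-induced MHC class I level.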 Put shortly:
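Immortalized human myoblasts (C25cl48) with HiBiT knocked into endogenous HLA-B*08:01 were stimulated with 4.0 ng/ml IFN-beta and treated with compounds ([…] top 46 uM) for 24 hrs at 37 C. HiBiT lytic luminescence read.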

The target in assay [8] is Protein phosphatase 1D (Homo sapiens) (UniProt O15297). Nature of the assay: RapidFire Mass Spectrometry qHTS Assay for Modulators of WT P53-Induced Phosphatase 1 (WIP1) (AID 1347424).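 Note: amount of dephosphorylated VEPPL-S-QETFS peptide product formed by WIP1; series mostly up to about 63 µM.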 A digest of the protocol: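 10 nM WIP1 preincubated with compounds 1 hr at room temperature in pH 7.5 Tris buffer with 30 mM MgCl2, 1 mM TCEP; 2 uM VEPPL-pS-QETFS phosphopeptide for 5 min, formic acid quench; dephosphorylated product quantified by RapidFire MS against labelled standard.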
Protein phosphatase 1D (Homo sapiens), sequence (O15297 whole entry, looked up): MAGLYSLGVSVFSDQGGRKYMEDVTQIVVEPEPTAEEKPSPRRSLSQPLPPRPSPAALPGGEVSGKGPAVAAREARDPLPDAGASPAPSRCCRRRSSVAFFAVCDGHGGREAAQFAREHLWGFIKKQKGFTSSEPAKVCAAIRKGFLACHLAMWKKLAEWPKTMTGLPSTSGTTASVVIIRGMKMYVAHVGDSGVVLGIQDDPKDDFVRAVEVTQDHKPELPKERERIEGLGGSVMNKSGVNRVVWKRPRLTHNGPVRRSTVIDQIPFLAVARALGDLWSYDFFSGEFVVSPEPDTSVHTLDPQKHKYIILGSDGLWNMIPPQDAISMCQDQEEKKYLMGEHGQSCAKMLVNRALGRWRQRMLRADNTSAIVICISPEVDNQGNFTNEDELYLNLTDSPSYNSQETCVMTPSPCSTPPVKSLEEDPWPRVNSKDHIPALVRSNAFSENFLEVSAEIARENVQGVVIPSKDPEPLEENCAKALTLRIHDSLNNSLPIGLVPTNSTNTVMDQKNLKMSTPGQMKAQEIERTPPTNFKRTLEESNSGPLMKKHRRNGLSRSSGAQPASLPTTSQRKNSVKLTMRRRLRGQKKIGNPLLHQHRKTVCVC

For the compound `Cc1cc(Nc2nc(N[C@@H](C)c3ncc(F)cn3)ncc2Cl)n[nH]1`, the Potency result in assay [1], in assay [2] and in assay [3] was “inactive” each time. In addition, in assay [4], the Potency is 1.04 µM (active).

In the case of `CCc1cncnc1N1CCN(Cc2nc3ccc(C(F)(F)F)cc3[nH]2)CC1`, the Potency entry in assay [1], in assay [2], in assay [3], in assay [5] and in assay [4] was “inactive” throughout. In addition, the compound was classed as inactive in assay [6].

In the case of `CC(C)(N)C(=O)N[C@H](COCc1ccccc1)C(=O)N1CCC2(CC1)CN(S(C)(=O)=O)c1ccccc12`, the Potency entry in assay [1], in assay [2], in assay [3] and in assay [4] was “inactive” in each case.

Turning to `CN(C)c1ccc(Nc2nc(N)n(C(=O)c3c(F)cccc3F)n2)cc1`, the Potency entry in assay [1], in assay [2] and in assay [3] was “inactive” each time. In addition, the Potency in assay [4] was 16.5 µM (active).

Regarding `O=C(NOC[C@H](O)CO)c1ccc(F)c(F)c1Nc1ccc(I)cc1F`, the Potency result in assay [1] is “inactive”. In addition, the Potency in assay [2] is 22.4 µM (active).

`O=C(c1cc(Cc2n[nH]c(=O)c3ccccc23)ccc1F)N1CCN(C(=O)C2CC2)CC1`: the Potency entry in assay [1], in assay [2] and in assay [3] was “inactive” each time.

Regarding `CS(=O)(=O)c1cccc(CNc2nc(Nc3ccc4c(c3)CCC(=O)N4)ncc2C(F)(F)F)c1`, the Potency result in assay [1], in assay [2] and in assay [3] was “inactive” each time. Also, the figures for the Potency in assay [5] and in assay [4] were 5.62 µM (active) and 10.4 µM (active), respectively. In addition, the compound was called inactive in assay [6].

With `CCC(C)n1ncn(-c2ccc(N3CCN(c4ccc(OC[C@H]5CO[C@](Cn6cncn6)(c6ccc(Cl)cc6Cl)O5)cc4)CC3)cc2)c1=O` (stereo partly drawn), the Potency entry in assay [1], in assay [2], in assay [3], in assay [4] and in assay [8] was “inactive” in each case. The compound was called inactive in assay [7].

`CCc1cc(Nc2nccc(-c3c(-c4ccc(OC)c(C(=O)Nc5c(F)cccc5F)c4)nc4ccccn34)n2)c(OC)cc1N1CCC(N2CCN(S(C)(=O)=O)CC2)CC1`: the Potency entry in assay [1], in assay [2] and in assay [3] was “inactive” in each case.

Take `Cc1csc(NC(=O)c2sc3nc4c(c(C(F)(F)F)c3c2N)CCC4)n1`: the Potency result in assay [1], in assay [2] and in assay [3] was “inactive” in each case.

Take `CC(C)OC(=O)C1=CN(C(=O)c2ccc(F)c(F)c2)CC(C)(C)c2c1[nH]c1ccccc21`: the Potency entry in assay [1], in assay [2], in assay [3] and in assay [4] was “inactive” in each case.

For `COc1nc(-c2ccc3c(c2)OCO3)n(-c2ccc(NC(=O)CSc3ccccc3)cc2)n1`, the Potency result in assay [1], in assay [2], in assay [3] and in assay [4] was “inactive” throughout.

For `CC1(C)CNc2cc(NC(=O)c3cccnc3NCc3ccncc3)ccc21`, the Potency entry in assay [1], in assay [2], in assay [3] and in assay [4] was “inactive” each time.

Turning to `O=C1CCCC2=C1C(c1[nH]ncc1Cl)N=C(Nc1nc3ccccc3o1)N2` (stereo not drawn), the Potency entry in assay [1], in assay [2], in assay [3] and in assay [4] was “inactive” each time.

Take `Cc1cnc(Nc2ccc(OCCN3CCCC3)cc2)nc1Nc1cccc(S(=O)(=O)NC(C)(C)C)c1`: the Potency entry in assay [1], in assay [2] and in assay [3] was “inactive” each time. In addition, the Potency in assay [4] was 5.23 µM (active).

Consider `CN(C)c1ccc(C2Nc3ccc4ccccc4c3C3=C2C(=O)CC(C)(C)C3)cc1Br` (stereo not drawn), for which the Potency entry in assay [1], in assay [2], in assay [3] and in assay [4] was “inactive” each time.

As to `CCCS(=O)(=O)Nc1ccc(F)c(C(=O)c2c[nH]c3ncc(Cl)cc23)c1F`, the Potency result in assay [1], in assay [2] and in assay [3] was “inactive” throughout.
